Laboratory results as given in PubChem BioAssay (NCI).
Compounds without any hit were thinned out: in the full panel of roughly 83,000, 20% have a hit.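 Values shown are percent growth following 48 h exposure of cells in 96-well plates to a single concentration of compound; below 10 was considered active.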 Activity calls are given as the source filed them.

Columns and labels:
Assay in all cases: NCI-60 one-dose screen, 48 h (100 = growth as untreated, 0 = no growth, -100 = all killed)
Conditions in all cases: 10 µM unless noted
[1] = system: NCI-H226 lung
[2] = system: NCI-H322M lung
[3] = system: HOP-62 NSCLC
[4] = system: NCI-H460 lung
[5] = system: HOP-92 NSCLC
[6] = system: NCI-H522 lung
[7] = system: A549/ATCC NSCLC
[8] = system: 786-0 renal
[9] = system: COLO 205 colon
[10] = system: DU-145 prostate
[11] = system: K-562 leukemia
[12] = system: MALME-3M melanoma
[13] = system: MDA-MB-231 breast
[14] = system: RXF 393 renal
[15] = system: SF-268 CNS
[16] = system: SF-295 CNS
[17] = system: SF-539 CNS
[18] = system: UACC-257 melanoma
[19] = system: M14 melanoma

Measured: growth

CCOC(=O)c1ccc(NC(=O)c2nc(-c3cc(OC)c(OC)c(OC)c3)n(-c3ccc(Cl)cc3)n2)cc1
inactive: [1] 90.9% | [2] 81.1% | [3] 97.6% | [4] 97.1% | [5] 71.8% | [6] 67.2% | [7] 88.9% | [8] 93.5% | [9] 104% | [10] 102% | [11] 85.7% | [12] 91.4% | [13] 69.4% | [14] 86.3% | [15] 84% | [16] 96.9% | [17] 97% | [18] 96.5% | [19] 97.6%

Cc1cc(N2CCCCC2)cc(C)c1-c1csc(NC(=O)c2ccncc2)n1
inactive: [1] 60.6% | [2] 78.2% | [3] 62.5% | [4] 66.9% | [5] 53.8% | [6] 44.1% | [7] 49.1% | [8] 77.5% | [9] 60.6% | [10] 77% | [11] 22.1% | [12] 59.7% | [13] 54.5% | [14] 77.6% | [15] 60% | [16] 22.5% | [17] 81.1% | [18] 33.2% | [19] 57.8%

N#Cc1nc(-c2ccc(F)cc2)oc1S(=O)(=O)N1CCOCC1
inactive: [1] 81.7% | [2] 102% | [3] 101% | [4] 107% | [5] 94.6% | [7] 107% | [8] 87.6% | [10] 93.8% | [13] 83.2% | [15] 114% | [16] 104% | [17] 66.7% | [18] 93.9% | [19] 54.2%
active: [6] -33.8% | [9] -36.4% | [11] 7.52% | [12] 1.99% | [14] -27.8%

C=CCSc1nnc(NC(=O)CCl)s1
inactive: [1] 88.8% | [2] 101% | [3] 109% | [4] 99.9% | [5] 112% | [6] 85.3% | [7] 95.2% | [8] 101% | [9] 122% | [10] 87.4% | [11] 87.7% | [12] 73.8% | [13] 89.6% | [14] 97.5% | [15] 91.9% | [16] 101% | [17] 101% | [18] 79.1% | [19] 83.2%

NC(=O)c1c(NC(=O)c2ccc3ccccc3c2)sc2c1CCC(=O)C2
inactive: [1] 91.8% | [2] 94.9% | [3] 99.9% | [4] 92.6% | [5] 83.6% | [6] 10.5% | [7] 95.5% | [8] 99.6% | [9] 58.4% | [10] 94.4% | [11] 14.6% | [12] 91.1% | [13] 67.5% | [14] 60.7% | [15] 31.4% | [16] 93.4% | [17] 25.4% | [18] 91.6% | [19] 37.4%

Cc1cc(C(=O)O)c(C)n1-c1cccc(C(=O)O)c1
inactive: [1] 100% | [2] 94% | [3] 96.7% | [4] 35.1% | [5] 90.5% | [6] 46% | [7] 71.4% | [8] 106% | [9] 92.5% | [10] 16.9% | [11] 63.3% | [12] 113% | [13] 96.8% | [14] 61.8% | [15] 84.5% | [16] 61.3% | [17] 102% | [18] 70.1% | [19] 90.9%

CC1=C2[C@@H](CC1)[C@]1(C)O[C@@](C(C)C)(C[C@H]1OC(=O)[C@H](C)O)[C@H]2OC(=O)/C=C/c1ccccc1
inactive: [1] 84.2% | [2] 85.9% | [3] 80.9% | [4] 88.9% | [5] 55.9% | [6] 74% | [7] 66.9% | [8] 66.5% | [9] 98.8% | [10] 105% | [11] 68.7% | [12] 101% | [13] 83.1% | [14] 30.8% | [15] 41% | [16] 78.7% | [17] 96.8% | [18] 90.5% | [19] 87.2%

Cc1csc(Nc2nc(-c3ccccn3)nc(C(Cl)(Cl)Cl)n2)n1
inactive: [1] 101% | [2] 80.5% | [3] 101% | [4] 84% | [5] 94.1% | [6] 86.7% | [7] 79.4% | [8] 94.8% | [9] 92% | [10] 69.7% | [11] 87.8% | [12] 73.9% | [13] 80.3% | [14] 91.4% | [15] 82.8% | [16] 91% | [17] 94.2% | [18] 78.8% | [19] 83.7%
